The entries come from a sample that favours hits as a whole.
Dicer inh: blocks human Dicer maturation of pre-miR-21; cat-ELCCA pre-miR-21 Dicer processing, chemiluminescence; hits give high values; z-score at 25 µM; hit rate 6% among 47,000; in the data active means z-score above about 3, passing the limit was not always enough;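 further: higher signal means more uncleaved substrate so more Dicer inhibition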
Target sequence (Q9UPY3 whole entry, looked up): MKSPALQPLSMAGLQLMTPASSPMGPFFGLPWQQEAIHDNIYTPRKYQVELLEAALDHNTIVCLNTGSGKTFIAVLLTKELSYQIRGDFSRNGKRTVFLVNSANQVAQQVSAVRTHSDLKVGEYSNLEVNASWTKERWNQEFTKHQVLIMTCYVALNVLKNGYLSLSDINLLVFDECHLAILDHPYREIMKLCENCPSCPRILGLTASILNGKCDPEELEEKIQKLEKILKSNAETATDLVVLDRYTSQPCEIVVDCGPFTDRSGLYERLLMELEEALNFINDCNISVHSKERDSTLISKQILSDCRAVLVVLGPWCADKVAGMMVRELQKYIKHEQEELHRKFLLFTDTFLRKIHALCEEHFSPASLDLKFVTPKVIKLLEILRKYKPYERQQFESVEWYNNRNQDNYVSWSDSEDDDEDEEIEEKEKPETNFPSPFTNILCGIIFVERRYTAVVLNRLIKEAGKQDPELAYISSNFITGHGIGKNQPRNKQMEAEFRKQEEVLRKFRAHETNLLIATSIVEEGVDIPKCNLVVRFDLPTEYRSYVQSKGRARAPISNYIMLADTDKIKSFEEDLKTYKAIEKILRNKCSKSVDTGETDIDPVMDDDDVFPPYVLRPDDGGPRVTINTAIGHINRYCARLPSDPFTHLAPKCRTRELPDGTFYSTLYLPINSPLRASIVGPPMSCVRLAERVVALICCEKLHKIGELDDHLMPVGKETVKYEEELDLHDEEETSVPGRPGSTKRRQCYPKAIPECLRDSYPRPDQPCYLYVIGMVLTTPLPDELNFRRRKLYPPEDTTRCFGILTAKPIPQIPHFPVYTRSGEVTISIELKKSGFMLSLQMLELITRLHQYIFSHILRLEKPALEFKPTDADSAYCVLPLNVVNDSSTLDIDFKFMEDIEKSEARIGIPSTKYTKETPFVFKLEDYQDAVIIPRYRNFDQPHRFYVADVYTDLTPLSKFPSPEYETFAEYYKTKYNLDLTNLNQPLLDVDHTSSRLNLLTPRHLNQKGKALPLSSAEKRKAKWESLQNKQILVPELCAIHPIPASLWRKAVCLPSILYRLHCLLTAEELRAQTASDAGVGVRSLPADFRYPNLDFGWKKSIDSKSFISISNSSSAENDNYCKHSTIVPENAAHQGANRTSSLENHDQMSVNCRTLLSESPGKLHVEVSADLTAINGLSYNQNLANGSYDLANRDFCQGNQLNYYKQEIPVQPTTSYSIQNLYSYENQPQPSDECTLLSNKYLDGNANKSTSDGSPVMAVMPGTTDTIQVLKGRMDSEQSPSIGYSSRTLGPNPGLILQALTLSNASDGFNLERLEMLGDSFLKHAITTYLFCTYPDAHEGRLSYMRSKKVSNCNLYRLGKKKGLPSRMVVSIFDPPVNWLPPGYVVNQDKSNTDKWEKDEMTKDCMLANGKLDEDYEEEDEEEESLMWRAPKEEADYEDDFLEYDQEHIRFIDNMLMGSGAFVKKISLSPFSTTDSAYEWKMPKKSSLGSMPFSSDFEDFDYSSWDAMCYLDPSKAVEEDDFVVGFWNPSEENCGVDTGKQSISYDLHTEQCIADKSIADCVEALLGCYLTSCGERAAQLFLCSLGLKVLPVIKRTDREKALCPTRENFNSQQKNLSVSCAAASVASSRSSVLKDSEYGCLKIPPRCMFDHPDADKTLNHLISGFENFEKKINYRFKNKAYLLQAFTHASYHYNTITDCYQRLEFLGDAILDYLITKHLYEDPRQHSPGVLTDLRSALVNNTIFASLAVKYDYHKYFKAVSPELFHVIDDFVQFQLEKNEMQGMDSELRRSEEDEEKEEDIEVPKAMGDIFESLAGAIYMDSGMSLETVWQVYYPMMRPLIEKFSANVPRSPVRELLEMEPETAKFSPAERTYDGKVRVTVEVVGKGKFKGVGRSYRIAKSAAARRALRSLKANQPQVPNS
Numbers stand for hits.

Cc1ccc2ccc(C(Nc3ccccn3)c3ccccc3C)c(O)c2n1 (stereo not given) was read as Dicer inh inactive.
For O=C(NC(=S)NN1CCCCC1)c1csc([N+](=O)[O-])c1 the results were Dicer inh inactive.
`COc1ccc(S(=O)(=O)N2CCN(C)CC2)c2ccccc12` gave Dicer inh 6.13.
`CCOc1cc(C2C3=C(CC(C)(C)CC3=O)Nc3[nH]n(-c4ccccc4)c(=O)c32)ccc1O` (stereo not given) gave Dicer inh inactive.
CC(C)(C)S(=O)(=O)/C(C#N)=C/c1ccc(F)c(Cl)c1 was read as Dicer inh inactive.
For N#CCC(=O)Nc1cc(C(F)(F)F)ccc1Cl the results were Dicer inh inactive.
Cc1ccccc1S(=O)(=O)Nc1ccc2oc3c(c2c1)CCCC3 was read as Dicer inh 3.9.
Screening C=C1SC(Nc2cc(OC)cc(OC)c2)=NC1(C)C returned Dicer inh 14.7.
Screening O=C(Nc1cnc2ccccc2c1)c1ccncc1 returned Dicer inh 3.1.
`CC(C)CC(NC(=O)Cc1ccsc1)C(=O)NNS(=O)(=O)c1ccc(Cl)cc1` (stereo not given) gave Dicer inh 12.
Screening CCCc1nnc(N2C(=O)c3oc4ccc(F)cc4c(=O)c3C2c2ccccc2)s1 (stereo not given) returned Dicer inh inactive.
For C#CC(CC)(CC)NC(=O)Nc1ccccc1 the results were Dicer inh inactive.
`O=C(Oc1cccc2cccnc12)c1ccc(Br)cc1` gave Dicer inh 4.6.
`COc1nccnc1NS(=O)(=O)c1ccc(NCc2cc(Cl)ccc2O)cc1` gave Dicer inh 3.7.
For O=C1CCC(=O)N1CNc1ccccn1 the results were Dicer inh 3.4.
Cn1c(=O)c2c(N3CCOCC3)cc(=O)n(C)c2n(C)c1=O was read as Dicer inh inactive.
Cc1cccc(NC(c2ccc3c(c2)OCO3)c2ccc3cccnc3c2O)n1 (stereo not given) was read as Dicer inh inactive.
Cc1cc2ncc(-c3ccnc(SCc4cccc(Cl)c4)n3)c(C)n2n1 was read as Dicer inh inactive.
Screening COc1ccc(C2Oc3ccccc3C3CC(c4ccccc4O)=NN32)cc1O (stereo not given) returned Dicer inh inactive.
For O=C1C2ON(c3ccccc3)C(c3cccnc3)C2C(=O)N1c1ccc(Br)cc1 (stereo not given) the results were Dicer inh inactive.
`O=S(=O)(NCc1ccccn1)c1cccc2ccccc12` gave Dicer inh inactive.
Cc1ccccc1N1OC2C(=O)N(c3ccccc3)C(=O)C2C1c1ccc(N(C)C)cc1 (stereo not given) was read as Dicer inh inactive.
For COc1ccc(-c2nc3c([nH]2)c(=O)[nH]c(=O)n3C)cc1 the results were Dicer inh inactive.
Cc1cc2oc3c(c(=O)c2cc1C)C(c1ccc(OCC(N)=O)cc1)N(c1nc(C)c(C)s1)C3=O (stereo not given) was read as Dicer inh inactive.
For CCOc1ccc(-c2cnc(NCc3cc(Cl)ccc3O)n2C)cc1 the results were Dicer inh inactive.
Screening C=C1CC(C)OC(C(C)(C)COC(=O)NC2CCCCC2)C1 (stereo not given) returned Dicer inh inactive.
COC(=O)c1ccc(Oc2nc(NC(C)(C)C)nc(N(C)C)n2)cc1 was read as Dicer inh inactive.
`COc1ccc(OC)c(C(=O)c2coc3ccc(O)c(CN(C)C)c23)c1` gave Dicer inh inactive.
Screening Cc1ccccc1-c1c(C)oc2c(CN(C)C)c(O)ccc2c1=O returned Dicer inh inactive.
CSC1=N/C(=C/c2ccco2)C(=O)N1 was read as Dicer inh inactive.
For CN(C)C(=S)Sc1c(O)c2ccccc2n(C)c1=O the results were Dicer inh inactive.
COC(=O)c1ccc2nsnc2c1 was read as Dicer inh 3.81.
Cc1ccc(CNc2nc(C)nc(C)c2Oc2ccc(Cl)cc2Cl)cc1 was read as Dicer inh inactive.
For Cc1ccc2ccc(C(Nc3ccccn3)c3ccccc3)c(O)c2n1 (stereo not given) the results were Dicer inh 5.9.
`C#CC(CC)(CC)NC(=O)NC(=O)c1ccccc1Cl` gave Dicer inh inactive.
For COc1ccc(OC)c(-c2ccn[nH]2)c1OCc1ccccc1 the results were Dicer inh inactive.
`CCCCSC1=C(C#N)C(=O)NC(c2ccc(OC)cc2)S1` (stereo not given) gave Dicer inh inactive.
Clc1cc2nsnc2cc1Cl was read as Dicer inh inactive.
`O=C1CN(C(=O)c2ccccc2)C(=O)CN1C(=O)c1ccccc1` gave Dicer inh inactive.
For CC1CCN(S(=O)(=O)c2ccc3[nH]c(=O)[nH]c3c2)CC1 the results were Dicer inh inactive.
Screening C/C(COc1ccc(-c2csnn2)cc1)=N\NC(N)=S returned Dicer inh inactive.
For O=[N+]([O-])c1ccsc1Oc1ccc(Cl)cc1 the results were Dicer inh inactive.
For CCOc1cc(C2c3c(oc4ccccc4c3=O)C(=O)N2c2ccc(C)cn2)ccc1O (stereo not given) the results were Dicer inh 4.7.
`OCCNc1ncnc2c1oc1ccccc12` gave Dicer inh inactive.
Screening CC(=O)OCc1cc(/C=N/N(C(C)=O)c2ccccc2)nn1-c1ccccc1 returned Dicer inh 3.5.
For CC(C)(C)SCCNC(=O)c1ccco1 the results were Dicer inh inactive.
Screening CCC(=O)Nc1sc(C(=O)OC)c(C)c1C(=O)OC returned Dicer inh inactive.
For OCC1c2ccccc2-c2ccccc21 the results were Dicer inh inactive.
`O=C(Oc1ccc2c(=O)c(-c3ccccc3Cl)coc2c1)c1cccs1` gave Dicer inh inactive.
Oc1ccc(Cc2nc3ccccc3[nH]2)cc1 was read as Dicer inh inactive.
Screening Clc1ccc(CSc2ccc(-c3ccccn3)s2)cc1 returned Dicer inh inactive.
Screening COc1nc2ccccc2nc1CCC(=O)O returned Dicer inh 3.8.
For C=CCOc1ccc(/C(O)=C2/C(=O)C(=O)N(CCCOC)C23C(=O)N(C)c2ccccc23)cc1 (stereo not given) the results were Dicer inh 3.6.
For O=C(CCSc1nnnn1-c1ccccc1)Nc1ccc2c(c1)OCCO2 the results were Dicer inh inactive.
CCOC(=O)C(=CNC1CCCCNC1=O)C(=O)OCC (stereo not given) was read as Dicer inh inactive.
Cc1nonc1NC(=O)OC(C)C was read as Dicer inh inactive.
O=C(O)c1cnn2c(C(F)F)cc(-c3ccc(F)cc3)nc12 was read as Dicer inh inactive.
Screening CN1c2ccccc2C(=O)/C(=C\Nc2cccnc2)S1(=O)=O returned Dicer inh inactive.
`COC(=O)CN(C#N)c1nc(N(C)C)nc(N(C)C)n1` gave Dicer inh inactive.
`Cc1ccc([N+](=O)[O-])cc1S(=O)(=O)Nc1ccc(F)cc1` gave Dicer inh inactive.
`CCOC(=O)NC(=S)Nc1ccc(C(C)(C)C)cc1Cl` gave Dicer inh inactive.
For Cc1cccc(NCN2C(=O)CCC2=O)n1 the results were Dicer inh inactive.
Screening Cc1c(C)c(C)c(S(=O)(=O)Oc2cccnc2)c(C)c1C returned Dicer inh 3.84.
Screening O=C(O)CCCNC1=NCCS1 returned Dicer inh inactive.
Screening CN1CCN(C2Cc3ccccc3Sc3ccc(Cl)cc32)CC1 (stereo not given) returned Dicer inh inactive.
O=C1CC(c2ccccc2)CC2=C1C(c1ccsc1)Nc1ccccc1N2 (stereo not given) was read as Dicer inh inactive.
